Results published in PubChem BioAssay AID1721 (National Center for Advancing Translational Sciences (NCATS), 2009).
Out of some 290,000 compounds screened, about 1,100 (0.38%) were called active. A call without a number means that no potency is given here. The sample holds actives, similar compounds and a random draw of the others, so the mix is not that of the screen. Values without a mark were called inactive. Calls follow the shape of the dose curve; as a rule, active = well fitted inhibition curve with a large enough effect; inconclusive = small, poorly fitted or top-dose-only effect, or another doubt; inactive = no such curve, though single readings can be large or run the other way.

target: Pyruvate kinase (Leishmania mexicana) (UniProt Q27686); test: qHTS Assay for Inhibitors of Leishmania Mexicana Pyruvate Kinase (LmPK); conditions: purified LmPK, Kinase-Glo ATP luminescence, 1 h; series mostly up to 57.5 µM
Sequence (Q27686 whole entry, looked up): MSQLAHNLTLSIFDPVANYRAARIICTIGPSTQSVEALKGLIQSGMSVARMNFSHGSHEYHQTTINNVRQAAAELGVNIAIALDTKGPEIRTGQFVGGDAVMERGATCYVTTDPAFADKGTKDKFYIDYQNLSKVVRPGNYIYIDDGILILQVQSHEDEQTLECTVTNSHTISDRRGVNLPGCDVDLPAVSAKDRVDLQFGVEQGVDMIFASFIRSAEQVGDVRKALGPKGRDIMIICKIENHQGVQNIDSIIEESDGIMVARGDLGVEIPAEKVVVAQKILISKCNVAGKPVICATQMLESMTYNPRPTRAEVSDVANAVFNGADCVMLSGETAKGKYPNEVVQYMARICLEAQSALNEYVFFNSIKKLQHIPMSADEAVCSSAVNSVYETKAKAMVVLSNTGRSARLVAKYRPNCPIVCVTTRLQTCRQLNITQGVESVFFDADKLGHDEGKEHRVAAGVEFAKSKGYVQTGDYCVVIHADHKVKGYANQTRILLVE
Excerpt: NIH Chemical Genomics Center [NCGC] Malcolm Walkinshaw, Hugh Morgan, Linda Gilmore University of Edinburgh, UK MLPCN Grant: 1 R03 MH085697-01 NCGC Assay Overview: Pyruvate kinase (L. Mexicana) (LmPK) enzyme was supplied as a highly purified (>95% pure) sulphate-free preparation from University of Edinburgh, UK and assayed for its ability to generate ATP from ADP using phosphoenolpyruvate (PEP) as a substrate. ATP generation was detected in a coupled reaction by luciferase-mediated luminescence, an ATP-dependent process. […] The enzyme was assayed at an intermediate level of activity to screen for both inhibitors and activators.
NCGC Assay Protocol Summary: Three uL of enzyme mix (kept on ice) in assay buffer (50 mM Imidazole pH7.2, 50 mM KCl, 7 mM MgCl2, 0.01% Tween 20, 0.05% BSA) containing PEP (0.5 mM final concentration) and LmPK (0.1 nM final concentration) was dispensed into white solid bottom 1,536 well microtiter plates. 23 nL of compound were delivered by a pin tool and 1 uL of ADP mix in assay buffer (r.t; 0.1 mM final ADP concentration) was added. Plates were incubated at room temperature for 1 hour. Two uL of detection mix (Kinase-Glo, Promega; at 4 degree Celsius protected from light) was added and luminescence read by a ViewLux (Perkin Elmer) at 1 second exposure/plate. Data were normalized to the uninhibited and AC100 inhibition (no enzyme). To monitor activation, the first column contained a five-fold concentration of LmPK (0.5 nM).
Potency is read from the fitted curve at half-maximal effect.

Compound	Potency	activity change, negative = inhibition
N=c1oc2ccccc2cc1C(=O)NCc1ccccc1	inactive	–
O=C(Cn1c(=S)nc2ccccn21)N1CCc2ccccc2C1	inactive	–
S=c1[nH]nc(-c2ccc(Cl)cc2)n1CC1CCCO1 (configuration not stated)	inactive	–
COc1cc(OC)cc(C(=O)OCC(=O)Nc2ccc(F)cc2F)c1	inactive	–
COc1ccc(-n2c(-c3ccc(OC)c(OC)c3)n[nH]c2=S)cc1	20 µM (active)	–
O=C(CN1C(=O)c2ccccc2C1=O)NCc1ccc(C(=O)O)cc1	inactive	–
Brc1ccc2nc(N3CCCC3)sc2c1	–	-0.864% [at 11.5 µM]
CCn1c(-c2ccncc2)n[nH]c1=S	inactive	–
COc1ccc(NC(=O)C(CC(C)C)NC(=O)C2CCC(C)CC2)cc1 (configuration not stated)	inactive	–
CCn1c(SCC(=O)NC2CC2)nnc1-c1ccccc1OC	inactive	–
CCOc1ccc(N/C=C/C(=O)c2ccccc2)cc1	inactive	–
O=C(CN(CC1CCCO1)C(=O)CNS(=O)(=O)c1ccc(Cl)cc1)NCc1ccccc1 (configuration not stated)	inactive	–
CCn1c(CNS(=O)(=O)c2ccc(Cl)cc2)n[nH]c1=S	inactive	–
Cc1cnc(NC(=O)CSc2c(Cl)cccc2Cl)s1	inactive	–
CCCn1c(C(C)Nc2nc(-c3ccc(C)cc3)cs2)nc2cc(Cl)c(N3CCCCC3)cc21 (configuration not stated)	inactive	–
CC(C)OC(=O)c1ccc(COc2ccc3ccc(=O)oc3c2)o1	inactive	–
CC1CCC(NC(=O)CN(C)S(=O)(=O)c2ccc3c(c2)c(=O)n(C)c(=O)n3C)CC1 (configuration not stated)	inactive	–
COCCCNC(=S)NC(=O)c1ccc([N+](=O)[O-])cc1	inactive	–
Oc1ccc(N=Nc2nccs2)c(O)c1	25.1 µM (active)	–
COc1ccccc1-n1cn[nH]c1=S	inactive	–
Cc1cc(S(=O)(=O)N2CCOCC2)ccc1OCC(=O)Nc1cccc(C(F)(F)F)c1	inactive	–
CCOc1ccc(NC(=O)COc2ccc(S(=O)(=O)N3CCCC3)cc2)cc1	inactive	–
CC(C(=O)Nc1ccc(O)c(C(=O)O)c1)N1C(=O)/C(=C/c2cccs2)SC1=S (configuration not stated)	inactive	–

Compound	Potency	activity change, negative = inhibition
Cc1cccc(/C(N)=N/OC(=O)c2ccccc2Cl)c1	11.2 µM (active)	–
CCOC(=O)C1CCN(C(=O)C2CCCN(S(=O)(=O)c3ccc(OC)c(Cl)c3)C2)CC1 (configuration not stated)	inactive	–
COCCc1nn2c(=O)cc(COC(=O)c3cc(OC)c(OC)c(OC)c3)nc2s1	inactive	–
COC(=O)c1c(NC(=O)COC(=O)[C@@H](NS(=O)(=O)c2ccccc2)C(C)C)sc2c1CCC2	inactive	–
O=C(Nc1nnc(C2=COCCO2)o1)c1ccc([N+](=O)[O-])s1	inactive	–
Cc1cnc(NC(=O)c2ccccn2)s1	15.8 µM (active)	–
COc1ccc(C(=O)NC2CC(C)(C)NC(C)(C)C2)cc1OC	inactive	–
CC(C)CC(=O)NC(=S)NNC(=O)c1cccc([N+](=O)[O-])c1	inactive	–
N=c1oc2ccccc2cc1C(=O)N/N=C/c1ccccc1	8.91 µM (active)	–
COc1cc(SC)ccc1C(=O)NCCOc1ccccc1Cl	inactive	–
O=C1Nc2ccc(Br)cc2/C1=N/N=C/C1=C(N2CCOCC2)C(=C\c2ccccc2)/CC1	14.1 µM (active)	–
c1ccc2[nH]c(-c3nc4ccccc4[nH]3)nc2c1	8.91 µM (active)	–
O=C(NCc1ccccc1Cl)C1CCN(c2ncnc3c2nc2n3CCCCC2)CC1	inactive	–
CCCCc1nc2cc(C(=O)N3CCCCC3CCO)ccc2o1 (configuration not stated)	inactive	–
COc1cc(C(C)=O)ccc1OC(=O)CN1C(=O)c2ccccc2C1=O	inactive	–
Cc1ccnc(NC(=O)c2ccoc2C)c1	11.2 µM (active)	–
CCOc1cccc(/C=C/c2ccc3ccccc3n2)c1OC(C)=O	inactive	–
Cc1cccc(N=C2NN=C(c3c[nH]c4ccccc34)CS2)c1	inactive	–
C[C@H]1Cc2c(-c3ccccc3)nc3c(c2CO1)CN(S(=O)(=O)c1ccc(Cl)c2nonc12)CC3	–	1.27% [at 11.5 µM]
COc1ccc(OC)c(-n2c(=S)[nH]c3cc(C(=O)N4CCCCC4)ccc3c2=O)c1	inactive	–
Cn1c(-c2ccco2)nc2cc3ccccc3cc21	12.6 µM (active)	–
CC1CC(C)CN(CCOc2cccc3ccccc23)C1 (configuration not stated)	inactive	–
Nc1ncc(-c2cc3ccccc3oc2=O)s1	11.2 µM (active)	–

Compound	Potency	activity change, negative = inhibition
c1ccc(Cc2ccc(OCCn3ccnc3)cc2)cc1	inactive	–
C=CCN1c2ccccc2[C@]23C[C@@H](C(=O)OC)N(S(=O)(=O)c4ccc([N+](=O)[O-])cc4)C2=NC(C(=O)OC)=C(C(=O)OC)[C@H]13	–	-3.12% [at 11.5 µM]
CCOc1ccccc1NS(=O)(=O)c1cc2c3c(c1)C(C)C(=O)N3CCC2 (configuration not stated)	inactive	–
Cc1cc(-c2n[nH]c(=S)n2/N=C/c2ccco2)n[nH]1	inactive	–
CC1(C(=O)NNC(=S)NCC2CCCO2)CC1(Cl)Cl (configuration not stated)	inactive	–
CCCNC(=O)CCc1c(C)nc2c(c(C)nn2-c2ccc(C)cc2)c1C	inactive	–
CCn1cc(C(=O)N[C@@H](C)C(=O)NCCO)c(=O)c2cc3c(cc21)OCO3	inactive	–
COc1cccc(C(=O)NNC(=O)c2cccc(F)c2)c1	inactive	–
COc1ccc(C(=O)Nc2ccc(F)cc2F)cc1	14.1 µM (active)	–
COc1ccc(-n2ncc3c2CC(C)(C)CC3NC(=O)CCc2c(C)noc2C)cc1 (configuration not stated)	inactive	–
COc1cccc(C(=O)Nc2ccc(N3CCN(C(=O)c4ccco4)CC3)cc2)c1	inactive	–
O=C1CSC(=S)N1/N=C/c1ccc(O)c([N+](=O)[O-])c1	25.1 µM (active)	–
CCOc1cccc(/C=N/N2C(=O)CSC2=S)c1O	inactive	–
Cc1ccc(/C=N/NC(=O)c2cc3ccccc3cc2O)o1	inactive	–
COc1cccc(C(=O)Nc2ccc(N3CCCC3)cc2)c1	14.1 µM (active)	–
O=C(O)C1CCCN1C1=NS(=O)(=O)c2ccccc21 (configuration not stated)	inactive	–
COc1ccc(OCc2n[nH]c(=S)n2N)cc1	inactive	–
O=C(C[n+]1ccccc1)N/N=C/c1ccc(O)cc1	inactive	–
Cc1nc2ccc(C(=O)N/N=C/c3ccc(O)cc3)cc2[nH]1	inactive	–
CCCn1c(C2CCCN2c2nc(-c3ccc(OC)cc3)cs2)nc2ccccc21 (configuration not stated)	inactive	–
CCCCCCCC1=Cc2ccc(F)cc2C(C(C(=O)OC)C(=O)OC)N1C(=O)OC (configuration not stated)	–	-1.7% [at 11.5 µM]
